From the supplement of paper PMC3842684

Each compound was assayed on P. falciparum NF54-pfs16-GFP late (IV-V) stage gametocytes (assay: relative % inhibition of viable gametocyte number; higher = more gametocytocidal). Settings: 0.5 µM; stage: late (IV-V) gametocyte; incubation 72 h.
Outline: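 Compound was tested in duplicate at 5 or 0.5 µM on magnet-isolated NF54 pfs16-GFP gametocytes, taken either early (I/IIa, day 2) or late (day 8) and plated at 10% parasitaemia, 0.1% haematocrit. Incubation ran 72 h at 37°C, 5% CO2, 5% O2, followed by overnight MitoTracker Red staining and confocal imaging. Relative inhibition, based on counts of elongated GFP objects with above-cut-off MitoTracker signal, was normalised to in-plate vehicle and positive-control wells.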

Row | SMILES | relative % inhibition [%]
1 | Cc1cc(Nc2ccc(OCc3ccccc3)cc2)nc2cc(O)ccc12 | 35.1
2 | CCCCC(O)(c1ccc(Cl)cc1)C(CN1CCOCC1)c1ccc(Cl)cc1 (configuration not stated) | -3.8
3 | Cc1sc(NC(=O)c2ccccc2)c(C(c2cccs2)N2CCN(c3ccccc3)CC2)c1C (configuration not stated) | 43.3
4 | COc1ccc2c(c1)OC(O)(C(F)(F)C(F)(F)F)CC2=O (configuration not stated) | 8.91
5 | CCCN(CCC)CC(O)COc1ccccc1C(=O)Nc1ccccc1 (configuration not stated) | 34.9
6 | CC1CC(C)CN(C(=O)c2ccc(Cl)cc2Cl)C1 (configuration not stated) | 1.4
7 | CCCOCc1cc(CN2CCN(c3cccc(Cl)c3)CC2)c(O)c2ncccc12 | -7.95
8 | CCOc1cccc2sc(N(Cc3cccnc3)C(=O)C3CCCCC3)nc12 | -9.86
9 | O=C(Nc1ccccc1O)c1ccc(Oc2cccc(C(=O)Nc3ccccc3O)c2)cc1 | 14.1
10 | COc1ccc(-c2nonc2NC(=O)c2cccc(C)c2)cc1OC | -13.4
11 | Cc1ccc(S(=O)(=O)c2c(COC(=O)c3cccc(C)c3)c(-c3ccccc3)nn2C)cc1 | 18.5
12 | COc1cccc(Nc2nc(NCCO)c3ccccc3n2)c1 | 17.4
13 | CCOc1ccccc1CN1CCc2nc3cc(C(C)(C)C)nn3c(O)c2C1 | 66.3
14 | Oc1ccccc1CNCC12CC3CC(CC(C3)C1)C2 | 44.7
15 | COc1ccc(C2=C(c3ccc(OC)cc3)C3(c4ccccc4)C(=O)C2(c2ccccc2)C2C(=O)N(c4ccc(C)cc4)C(=O)C23)cc1 (configuration not stated) | 34.3
16 | CCN(CC)CCNc1ccnc2cc3ccccc3cc12 | 25.4
17 | COc1ccc(-c2nc(N3CCN(C(=O)C4CCCCC4)CC3)c3c4c(sc3n2)CCCC4)cc1 | 92.2
